NALP3 yeast inh – blocks the NALP3 inflammasome reconstituted in yeast. Yeast reconstituted NLRP3/ASC/caspase-1, beta-gal luminescence, 24 h. inhibition, % at 10 µM. 0.39% of 330,000 active. AID 2825;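 active means inhibition of 50% or more; inactive means inhibition below 50%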;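 further: plate controls were induced DMSO wells for no effect and uninduced yeast grown without galactose for full effect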
tim23-1 inh – growth inhibitors of tim23-1 mutant yeast; S. cerevisiae tim23-1 growth, BacTiter-Glo luminescence, 24 h; 1.3% of 330,000 active; inhibition, % at 20 µM;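 active means growth inhibition of the mutant yeast at or above 50%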;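 further: temperature-sensitive mutant grown at 25 °C; plate controls were DMSO-treated mutant yeast for no effect and medium wells lacking yeast for full effect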
tim10-1 inh – inhibits growth of tim10-1 mutant yeast; inhibition, % at 20 µM; S. cerevisiae tim10-1 ts strain growth, BacTiter-Glo, 24 h; 2.2% of 330,000 active;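 active means inhibition of at least 40%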;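 further: mutant grown at 25 °C; 0% = DMSO wells with yeast and 100% = wells holding no yeast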
SKKanGAS inh – SKKanGAS growth inhibition | 1.3% of 300,000 active | AID 1662 | inhibition, % at 7.5 µM | S. pyogenes SKKanGAS, kanamycin growth, BacTiter-Glo, 6 h;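 active means mean replicate score, as percent of positive control median, at least 50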;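 further: strain carries kanamycin resistance gene driven by streptokinase promoter and grows in 40 µg/ml kanamycin; loss of luminescence reflects streptokinase promoter inhibition or plain growth inhibition; 0% = median of DMSO wells and 100% = positive control at its reference dose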
TIM10 inh – TIM10 yeast growth inhibition | S. cerevisiae TIM10 strain growth, BacTiter-Glo luminescence, 24 h | inhibition, % at 10 µM | 1.4% of 330,000 active;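 active means inhibition of 40% or more at the single tested concentration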;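 further: wild-type TIM10 isogenic control strain grown at permissive 25 °C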
NALP1 inh – NALP1 inhibition. inhibition, % at 10 µM. 0.61% of 280,000 active. S. cerevisiae NALP1/ASC/caspase-1 growth, X-gal OD620, 72 h; in the data active means inhibition mostly above about 24%, no sharp cut-off; inactive means mostly below about 32%
tim10-1 conf – tim10-1 yeast growth inhibition, confirmed | S. cerevisiae tim10-1 ts strain growth, BacTiter-Glo, 24 h | inhibition, % at 20 µM | shares compounds with tim10-1 inh | 56% of 7,400 active;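 active means inhibition of yeast growth at or above a set limit in either of two repeat tests at 20 µM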;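 further: tim10-1 mutant grown at permissive 25 °C to find synthetic lethal compounds; 0% = DMSO yeast wells and 100% = medium wells without yeast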
tim10 confirm – TIM10 yeast growth inhibition, confirmed | shares compounds with TIM10 inh | S. cerevisiae tim10 strain growth, BacTiter-Glo luminescence, 24 h | inhibition, % at 10 µM | 63% of 4,600 active | AID 463215;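 active means inhibition of yeast growth at or above a set limit in either of two replicates at 10 µM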;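 further: this counterscreen used the strain with wild-type TIM10; 0% = yeast with DMSO and 100% = medium wells lacking yeast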
tim23-1 confirm – confirmation of tim23-1 mutant yeast growth inhibitors. shares compounds with tim23-1 inh. inhibition, % at 20 µM. S. cerevisiae tim23-1 growth, BacTiter-Glo luminescence, 24 h. 83% of 4,400 active;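 active means inhibition above about 39% in either of two replicate wells at 20 µM, limit read from the data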;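 further: temperature-sensitive tim23-1 mutant grown at 25 °C; 0% = DMSO wells with yeast and 100% = medium wells without yeast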
The depositor's hits bear a star; ? = inconclusive; nt = no result given. An excerpt weighted towards active compounds, which were near 4.9% of everything screened.

SMILES | NALP3 yeast inh | tim23-1 inh | tim10-1 inh | SKKanGAS inh | TIM10 inh | NALP1 inh | tim10-1 conf | tim10 confirm | tim23-1 confirm
Cn1c(/C=C/c2cccc(Br)c2)nc2ccccc2c1=O | 48 | 63* | 57* | 1 | 22 | 16 | 55* | nt | 59*
Cc1ccc(NC(=O)C(c2ccccc2)c2ccccc2)nc1 | 34 | 16 | -1 | 0 | 3 | 18 | nt | nt | nt
Cn1c(-c2ccc3c(c2)OCO3)cc(=O)c2ccccc21 | -1 | 11 | 12 | -3 | 0 | 8 | nt | nt | nt
Cc1cccc(C)c1NC(=S)NC(=O)CCc1ccccc1 | 19 | 56* | 51* | 1 | 47* | 4 | 35* | 36* | 42*
Cc1ccc(S(=O)(=O)N2CCC(C(=O)N/N=C/c3cccn3C)CC2)cc1 | 14 | 2 | 6 | nt | -11 | nt | nt | nt | nt
COc1cc(NC(=S)Nc2ccc(Br)cc2Cl)c(OC)cc1Cl | 18 | 21 | 39 | 2 | 36 | 6 | nt | nt | nt
CCOC(=O)c1cnc(-n2nc(C)cc2C)nc1NC(C)c1ccccc1 (configuration not stated) | 23 | 54* | 44* | 107* | 53* | -8 | 30 | 57* | 45*
Cc1cccc(N2C(=O)CC(SC(=Nc3ccccc3)Nc3ccccc3)C2=O)c1 (configuration not stated) | 1 | 12 | 16 | 2 | 16 | 31 | nt | nt | nt
CCOC(=O)c1c(NC(=O)CC)sc(C(=O)N2CCCCC2)c1C | 26 | 0 | -3 | -12 | -4 | -1 | nt | nt | nt
COCCN(C(=O)CCC(=O)Nc1ccccn1)C(C(=O)NCCC(C)C)c1ccc(F)cc1 (configuration not stated) | 4 | 10 | 1 | -4 | -10 | -11 | nt | nt | nt
N/C(=N\OC(=O)c1ccc(Cl)cc1)c1[nH]ncc1Br | -11 | 60* | 66* | 1 | 43* | nt | 63* | 37* | 59*
CCN(CC)C(=O)C(=O)c1cccn1-c1cccc(-n2cccc2C(=O)C(=O)N(CC)CC)c1C#N | 9 | 7 | 11 | 0 | 5 | 36 | nt | nt | nt
Cc1cc(=O)[nH]c(NN=C2C3CC4CC(C3)CC2C4)n1 | 3 | -5 | -5 | 0 | 1 | -14 | nt | nt | nt
Cc1c(C)n2c(SCC(=O)Nc3cccc4ccccc34)nnc2[nH]c1=O | 7 | 7 | 2 | 18 | 1 | nt | nt | nt | nt
CCOc1cc(/C=C2/C(=O)ON=C2C)ccc1OCc1ccccc1F | 32 | 58* | 52* | 8 | 24 | 11 | 25 | nt | 52*
CN(Cc1ccccc1F)C(=O)CN1C(=O)NC2(CCc3ccccc32)C1=O (configuration not stated) | 19 | 12 | 5 | nt | 13 | nt | nt | nt | nt
Cc1[nH]n(C(N)=S)c(=O)c1N=Nc1ccc([N+](=O)[O-])cc1Cl | 39 | 58* | 45* | 6 | 23 | 8 | 52* | nt | 67*
CC1CCN(S(=O)(=O)c2ccc(Cl)cc2)CC1 | 16 | 55* | 40* | 1 | 42* | 13 | 36* | 16 | 40*
O=C(CS(=O)c1ccc(C(F)(F)F)cc1[N+](=O)[O-])Oc1ccccc1 (configuration not stated) | -19 | 72* | 50* | 16 | 70* | -24 | 57* | 46* | 75*
COc1cccc(CN2c3ccc(Br)cc3C(=O)CS2(=O)=O)c1 | 19 | 57* | 40* | nt | 32 | nt | 38* | nt | 60*
Cc1ccc(C(=O)/C=C/c2cc(Br)cc(Br)c2O)o1 | 35 | 65* | 53* | 66* | 38 | 8 | 50* | nt | 66*
Cc1ccc(Nc2cc(C)nn2-c2nc(C)cc(C)n2)cc1 | 35 | 53* | 47* | 101* | 44* | 15 | 25 | -25 | 47*
CCc1nn(CCCC(=O)NCc2ccccc2Br)c(=O)c2cc3occc3n12 | 21 | 50* | 43* | 59* | 3 | 14 | -4 | nt | 54*
COc1ccc(C)cc1NC(=O)NCc1ccc(F)cc1 | 27 | 14 | 21 | 0 | 13 | 5 | nt | nt | nt
Cc1cccc(N=Cc2cc(Br)cc(Cl)c2O)c1 | 12 | 73* | 50* | 29 | 33 | 18 | 16 | nt | 84*
SMILES | NALP3 yeast inh | tim23-1 inh | tim10-1 inh | SKKanGAS inh | TIM10 inh | NALP1 inh | tim10-1 conf | tim10 confirm | tim23-1 confirm
CCC(=O)N1CCN(c2cc(N3CCCC3)c(F)cc2[N+](=O)[O-])CC1 | 31 | 15 | 7 | -1 | 12 | nt | nt | nt | nt
N#C/C(=C\c1cc2c(cc1Br)OCO2)C(=O)NCC1CCCO1 (configuration not stated) | 22 | 87* | 67* | 0 | 65* | 27 | 67* | 72* | 78*
COCCN(C(=O)c1ccccc1F)c1nnc(-c2ccc(OC)cc2)s1 | 18 | 39 | 2 | 2 | -13 | 8 | nt | nt | nt
CCNC(=O)c1ccc(=O)n(Cc2ccc(Cl)cc2Cl)c1 | -3 | 9 | 5 | 5 | 14 | nt | nt | nt | nt
CC1CCN(c2nnc(-c3ccccc3)c3ccccc23)CC1 | -2 | 69* | 41* | -2 | 12 | 8 | 0 | nt | 34
Cc1ccc2nc(Cl)c(/C=C/C(=O)c3ccco3)cc2c1 | 18 | 64* | 44* | -5 | 51* | -2 | 28 | 52* | 50*
CCCC(=O)Nc1ccc(NC(=S)NC(=O)c2cccs2)cc1 | 6 | -27 | -22 | -5 | 10 | 8 | nt | nt | nt
Oc1ccc(Br)cc1-c1n[nH]c(=S)n1Cc1ccccc1 | 23 | 25 | 18 | 32 | 18 | -15 | nt | nt | nt
Cc1ccsc1CNCc1cc(Cl)ccc1O | 16 | 25 | 4 | nt | 15 | nt | nt | nt | nt
COc1ccc(-c2cc(C(=O)N3CCCCCC3)c3ccccc3n2)c(OC)c1 | 10 | 54* | 42* | 2 | 22 | 9 | 22 | nt | 48*
CCN(CC)c1ccc(-n2cc3c(=O)n(C)c(=O)n(C)c3c2)cc1 | 25 | 50 | 40* | ? | 46* | 18 | 31* | -3 | nt
Brc1ccc(-c2nc(N/N=C/c3cccnc3)c3ccccc3n2)cc1 | 17 | 81* | 82* | 35 | 67* | 27 | 6 | 56* | 86*
CCc1ccc(NSc2ccccc2[N+](=O)[O-])cc1 | 27 | 52* | 54* | 76* | 36 | 36 | 43* | nt | 58*
CCC(=O)Nc1ccc(C(=O)COC(=O)c2sc(C)nc2C)cc1 | 18 | 17 | -4 | nt | 6 | nt | nt | nt | nt
Cc1ccc(/C(N)=N/OC(=O)N2c3ccccc3Sc3ccccc32)cc1 | 16 | 68* | 63* | 7 | 86* | nt | 50* | 80* | 46*
COc1ccc(C2CC(=O)Oc3ccc(OC)cc32)cc1 (configuration not stated) | nt | 40 | 13 | nt | -2 | nt | nt | nt | nt
